Assay outcomes: PubChem, National Center for Advancing Translational Sciences (NCATS)
This is a sample that favours compounds with a hit; in the whole collection about 12% have one here.
ALDH1A1 block: inhibitors of human aldehyde dehydrogenase 1A1 | P00352 | Purified ALDH1A1, NADH fluorescence, propionaldehyde substrate | Potency, µM (titrated, usually from 75.3 µM), without a hit: top-dose activity, negative = inhibition, hits mostly inhibitors | 220,000 tested, 7.3% active | AID 1030; active means well fitted inhibition curve with a large enough effect, not every such curve was filed as active; inconclusive means small, poorly fitted or top-dose-only effect, or another doubt; inactive means no such curve, though single readings can be large or run the other way;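 further: plate controls were no enzyme wells and a reference inhibitor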
RORgamma inh: blocks mouse ROR gamma transcriptional activity | P51450 | Drosophila S2 Gal4-RORgamma UAS-luciferase reporter, 20 h | Potency, µM (top dose mostly 53.6 µM), without a hit: at the top dose activity change, negative = inhibition, usual class: inhibitors | 310,000 tested, 5.4% active | AID 2551; further: nearly all actives have a fitted effect of over 60% in size
Target sequence (P51450 whole entry, looked up, the tested form may be a part): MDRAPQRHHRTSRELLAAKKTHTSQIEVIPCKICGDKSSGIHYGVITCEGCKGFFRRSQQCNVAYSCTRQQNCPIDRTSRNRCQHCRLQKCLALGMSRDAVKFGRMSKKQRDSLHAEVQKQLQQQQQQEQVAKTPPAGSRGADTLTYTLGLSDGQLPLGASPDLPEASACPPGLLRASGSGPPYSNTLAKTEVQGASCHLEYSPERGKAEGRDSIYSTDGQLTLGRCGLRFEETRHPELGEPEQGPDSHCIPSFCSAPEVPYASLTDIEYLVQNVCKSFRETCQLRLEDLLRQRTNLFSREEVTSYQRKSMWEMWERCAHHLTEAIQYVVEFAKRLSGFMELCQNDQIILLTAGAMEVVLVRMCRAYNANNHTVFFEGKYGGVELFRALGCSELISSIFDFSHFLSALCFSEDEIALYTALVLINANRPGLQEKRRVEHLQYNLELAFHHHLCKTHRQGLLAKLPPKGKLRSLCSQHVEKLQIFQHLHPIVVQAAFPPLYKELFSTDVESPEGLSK
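Drosophila S2 cells stably expressing Gal4-DBD/mouse RORγ fusion under metallothionein promoter plus UAS-luciferase; compound 1 h, then 700 uM CuSO4 induction for 20 h at ambient temperature; inhibition read as reduced luminescence.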
PLK1 PBD block: PLK1 (human) polo-box domain binding inhibition | P53350 | Plk1 PBD binding of FITC phosphopeptide, fluorescence polarization | Potency, µM, inactives show max response, negative = inhibition, most hits filed as inhibitors | 360,000 tested, 2.8% active; further: series mostly up to about 57 µM; nearly all actives have a fitted effect of over 65% in size
Gal4-VP16 FLuc: inhibits Gal4-VP16 luciferase reporter, ROR gamma counter-screen | Drosophila S2 Gal4-VP16 UAS-luciferase, luminescence, 20 h | 310,000 tested, 3.5% active | Potency, µM (titrated, usually from 53.6 µM), for inactives: at the top dose activity, negative = inhibition, usual class: inhibitors;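 further: Gal4-VP16 expression switched on by copper sulfate through the metallothionein promoter; nearly all actives have a fitted effect of over 50% in size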
Sfp inh: inhibitors of Bacillus subtilis Sfp phosphopantetheinyl transferase | Q9F4F7 | Biochemical Sfp PPTase activity, qHTS | Potency, µM, without a hit: largest response in the series, negative = inhibition, usual class: inhibitors | 310,000 tested, 3.5% active | AID 1490;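 further: the enzyme is Sfp with the accession as filed and its product quenches rhodamine fluorescence; 0% = enzyme reaction without inhibitor and -100% = no enzyme wells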
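Buffer: 50 mM Hepes-Na pH 7.6, 10 mM MgCl2, 0.01% Nonidet P-40, 0.01% BSA. Enzyme 15 nM, pre-exposed to compound 15 min; substrates then added and fluorescence change tracked over 30 min.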
* marks the source's active call; other numbers are inactive results; [ ] = dose if it differs, or a comment. Unless noted, the call rests on the fitted dose curve; in most records, active means well fitted curve in the direction sought with a large enough effect; inconclusive means small, poorly fitted or top-dose-only effect, or another doubt; inactive means no such curve, though single readings can be large; an effect the other way counts as inactive or inconclusive. Unless noted, on the % scale 0 is the no-effect control and ±100 the full control effect; potency means the concentration at half of the fitted maximal effect.

`COCC(=O)Nc1nc2ccccc2s1` gave ALDH1A1 block 16%, RORgamma inh 20%, PLK1 PBD block -3%, Gal4-VP16 FLuc 7% and Sfp inh 12%.
`O=[N+]([O-])c1ccc(-c2cnc(SCc3ccccc3Cl)[nH]2)cc1` gave ALDH1A1 block inconclusive, RORgamma inh inconclusive, PLK1 PBD block 4%, Gal4-VP16 FLuc -3% and Sfp inh 10%.
Screening CCC(C)n1c(=S)[nH]c2c(sc3ccc([N+](=O)[O-])cc32)c1=O (centres undefined) returned ALDH1A1 block 0%, RORgamma inh 0.63µM*, PLK1 PBD block inconclusive, Gal4-VP16 FLuc 1.3µM* and Sfp inh 12%.
CCOC(=O)CN1C(=O)c2ccccc2C1=O was read as ALDH1A1 block 5%, RORgamma inh 18%, PLK1 PBD block -2%, Gal4-VP16 FLuc -4% and Sfp inh 25%.
`COCCn1nnnc1CN(CCc1ccccc1)Cc1cc2cc(OC)ccc2[nH]c1=O` gave PLK1 PBD block -5%.
Screening Cc1cccc(OCC(=O)NC(Cc2c[nH]c3ccccc23)C(=O)O)c1C (centres undefined) returned ALDH1A1 block 5%, RORgamma inh 12%, PLK1 PBD block -25%, Gal4-VP16 FLuc -5% and Sfp inh 50µM*.
CC1=C(C(=O)Nc2ccccn2)C(c2ccc(Br)cc2)NC(=S)N1 (centres undefined) was read as ALDH1A1 block 0.71µM*, RORgamma inh 24%, PLK1 PBD block -9%, Gal4-VP16 FLuc 3% and Sfp inh 11%.
For COc1cccc(C(=O)NC2C(=O)N3C(C(=O)O)=C(COC(C)=O)CSC23)c1 (centres undefined) the results were PLK1 PBD block 21µM*.
`CCc1ccc2c(c1)C(O)(CC(=O)c1cccs1)C(=O)N2` (centres undefined) gave ALDH1A1 block 4%, RORgamma inh 12%, PLK1 PBD block -19%, Gal4-VP16 FLuc -10% and Sfp inh 3%.
For O=C(NC(=S)Nc1cccnc1Cl)c1ccc(F)cc1 the results were RORgamma inh inconclusive, PLK1 PBD block -5%, Gal4-VP16 FLuc inconclusive and Sfp inh -24%.
O=C(OCc1cn([C@@H]2CN(Cc3cccs3)[C@@H](c3ccccc3)C[C@H]2O)nn1)c1ccccc1 was read as PLK1 PBD block -7%.
For COc1ccc(C2(c3ccc(OC)cc3)NC(=O)N(CC(=O)Nc3ccccc3C)C2=O)cc1 the results were RORgamma inh -24%, PLK1 PBD block -7%, Gal4-VP16 FLuc -2% and Sfp inh 79µM*.
Screening CCn1cc(C(=O)NC(=S)Nc2ccccc2Br)cn1 returned RORgamma inh 7.1µM*, PLK1 PBD block -6%, Gal4-VP16 FLuc 10µM* and Sfp inh -7%.
Screening CCOC(=O)C1(Cc2ccc(Cl)cc2)CCN(CCCn2cccn2)CC1 returned ALDH1A1 block 1%, RORgamma inh -19%, PLK1 PBD block -6%, Gal4-VP16 FLuc -4% and Sfp inh 14%.
`CC1CC(=O)Nc2ccccc2N1C(=O)CSc1nnnn1C(C)C` (centres undefined) gave PLK1 PBD block 0%.
Screening COc1ccc(-n2c(SCC(=O)Nc3cc(C)on3)nc3c(c2=O)SC(C)C3)cc1 (centres undefined) returned PLK1 PBD block -19%.
`COc1ccc(OC)c(NC(=O)CC2SC(=NCc3ccccc3)NC2=O)c1` (centres undefined) gave ALDH1A1 block 40µM*, RORgamma inh 4%, PLK1 PBD block -6%, Gal4-VP16 FLuc -4% and Sfp inh 6%.
`Cc1c(Br)cccc1NC(=O)C1(C)CCN1CCc1ccccc1` (centres undefined) gave PLK1 PBD block -10%.
`O=C(Nc1ncc(Cc2ccccc2Cl)s1)C1=NCCN1` gave ALDH1A1 block 9%, RORgamma inh 4µM*, PLK1 PBD block -12%, Gal4-VP16 FLuc 3.2µM* and Sfp inh 15%.
COc1ccc(CCNC(=S)NC(=O)c2cccc(Cl)c2)cc1OC was read as RORgamma inh 11µM*, PLK1 PBD block -10%, Gal4-VP16 FLuc inconclusive and Sfp inh -6%.
For Cc1ccc2[nH]c(=O)c(C(c3nnnn3CC3CCCO3)N3CCCc4ccccc43)cc2c1 (centres undefined) the results were ALDH1A1 block 13µM*, RORgamma inh -19%[10 µM], PLK1 PBD block -11%, Gal4-VP16 FLuc 3% and Sfp inh 45µM*.
`CSc1cccc(NC(=S)Nc2cc(C)ccc2C)c1` gave ALDH1A1 block 5%, RORgamma inh 11µM*, PLK1 PBD block -7%, Gal4-VP16 FLuc inconclusive and Sfp inh 0%.
For Cc1nc2ccc(NC(=O)[C@H](C)N3C(=O)C4CC=CCC4C3=O)cc2s1 (some centres undefined) the results were PLK1 PBD block -11%.
For CC(C)(C)c1ccc(S(=O)(=O)NCC(=O)N2CCN(C(=O)c3ccco3)CC2)cc1 the results were ALDH1A1 block 1.6µM*, RORgamma inh 3%, PLK1 PBD block -2%, Gal4-VP16 FLuc 10% and Sfp inh 2%.
CCc1nc2ccc(C(=O)N3CCN(c4ccccc4)CC3)cn2c1N(CCC(C)C)CCN(C)C was read as PLK1 PBD block -4%.
Cc1cc(C)cc(OCC(=O)N2CCN(c3ncccn3)CC2)c1 was read as PLK1 PBD block -3%.
`Cc1cc(NC(=O)CSc2ncc(C(=O)O)n2-c2ccc(F)cc2)no1` gave PLK1 PBD block 2%.
`COC(=O)CCCC1=CC2=CC(=O)C(C)(OC(=O)c3cccs3)C(=O)C2=CN1C(CO)CO` (centres undefined) gave ALDH1A1 block -1%[13.5 µM] and Sfp inh 16%.
For COc1ccc(/C=N/Nc2nc(Nc3ccccc3)nc(N3CCCCC3)n2)cc1OC the results were ALDH1A1 block inconclusive, RORgamma inh 10%, PLK1 PBD block -9%, Gal4-VP16 FLuc -13% and Sfp inh 3%.
Screening Cc1cc(N2CCOCC2)nc2ccc(NC(=S)N3CCN(c4ccccc4)CC3)cc12 returned ALDH1A1 block inconclusive, RORgamma inh inconclusive, PLK1 PBD block inconclusive, Gal4-VP16 FLuc 8% and Sfp inh -2%.
O=C(COC(=O)c1ccc(F)cc1F)Nc1ccc2c(c1)OCO2 was read as PLK1 PBD block -9%.
For O=C(/C=C/c1cccnc1)c1ccc(O)cc1 the results were RORgamma inh 13µM*, PLK1 PBD block -10%, Gal4-VP16 FLuc -88% and Sfp inh 18%.
